In PubChem BioAssay (NCI):
This is part of a sample that, as a whole, favours compounds with a hit. Of some 83,000 tested, about 20% had one in any assay.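 96-well plates, one dose, 48 hours. Percent growth reported; active if below 10.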 A number with no mark means an inactive call. Calls of active or inactive are those of the source.

Tests used:
Assay in all cases: NCI-60 one-dose screen, 48 h (100 = growth as untreated, 0 = no growth, -100 = all killed)
Conditions in all cases: 10 µM unless noted
T-47D breast = test system: T-47D breast
BT-549 breast = test system: BT-549 breast
MDA-MB-435 melanoma = test system: MDA-MB-435 melanoma
SW-620 colon = test system: SW-620 colon
MCF7 breast = test system: MCF7 breast
HCT-116 colon = test system: HCT-116 colon
HCC-2998 colon = test system: HCC-2998 colon
KM12 colon = test system: KM12 colon

Row | SMILES | growth (T-47D breast) | growth (BT-549 breast) | growth (MDA-MB-435 melanoma) | growth (SW-620 colon) | growth (MCF7 breast) | growth (HCT-116 colon) | growth (HCC-2998 colon) | growth (KM12 colon)
1 | CNC(=O)c1cc(Oc2ccc3nc(NC(=O)Nc4ccc(N5CCC(N(C)C)CC5)cc4)sc3c2)ccn1 | 78.1% | 98.7% | 98.8% | 71.6% | 67.7% | 39% | 95.4% | 60.4%
2 | O=C1CC(c2nc3ccccc3[nH]2)CN1C1CCCCC1 (centres undefined) | 95.6% | 97.7% | 107% | 106% | 89.7% | 109% | 98.7% | 107%
3 | CN(C)CCOc1ccc(-c2nc3ccc(-c4nc5ccc(N6CCN(C)CC6)cc5[nH]4)cc3[nH]2)cc1 | 55.3% | 74.2% | 61.2% | 66.3% | 35.5% | 48.3% | 99% | 57.3%
4 | O=S(=O)(Nc1ccc(F)c(Cl)c1)c1ccc(-c2cnc(C3CC3)o2)cc1 | 27.4% | 36.3% | 2.08% (active) | 17.3% | 15.5% | 19.7% | 32% | 30.8%
5 | COc1cc(/C=C2\CN(C(=O)CCN3CCC(=NO)CC3)C/C(=C\c3cc(OC)c(OC)c(OC)c3)C2=O)cc(OC)c1OC | 4.37% (active) | -81.4% (active) | -81.9% (active) | -74.5% (active) | -54.3% (active) | -56.7% (active) | -79.8% (active) | -83.9% (active)
6 | COc1ccc(-c2cc(=O)[nH]c3c(OC)c4ccccc4c(OC)c23)cc1 | 31.6% | 26% | -28.9% (active) | 19.6% | 13.4% | 12.1% | 0.772% (active) | 2.11% (active)
7 | CN1CCN(Cc2ccc(NC(=O)c3[nH]ncc3Nc3ccnc4ccsc34)cc2)CC1 | 65.8% | 63.1% | 61.7% | 20.6% | 12.9% | 10.1% | 33% | 12.3%
8 | Nc1cc2ccncc2c2ccccc12 | 82.3% | 70.5% | 59.8% | 62.7% | 51.5% | 38.3% | 83% | 68.6%
9 | C=C1CC[C@@H]2[C@](C)(COC(C)=O)[C@H](OC(C)=O)CC[C@@]2(C)[C@@H]1CC(Nc1ccc(S(=O)(=O)Nc2ccc(Cl)nn2)cc1)C1=CCOC1=O (some centres undefined) | 34.1% | -9.45% (active) | 8.13% (active) | -37.7% (active) | 16.8% | -34.1% (active) | 88.5% | 27%
10 | C=C1C(=O)O[C@H]2[C@H]1CC/C(Cn1cc(Cc3c[nH]c4ccccc34)nn1)=C\CC[C@@]1(C)O[C@@H]21 | 1.32% (active) | 44.2% | 13.6% | -58.7% (active) | -61.2% (active) | -89.5% (active) | 61.5% | 67.2%
11 | COc1cc(OC)c(/C=C/S(=O)(=O)Cc2ccc(OC)c(N)n2)c(OC)c1 | 44.8% | 8.17% (active) | 2.24% (active) | 25.5% | 12.9% | 2.03% (active) | 18.8% | 12.9%
12 | O=c1[nH]c(-c2ccccn2)nc2sc3c(c12)CCCCC3 | 33.8% | 70.1% | 55.7% | 29.5% | 32.9% | 24.7% | 68.7% | 39.4%
13 | CC(C)[C@H]1COC(=O)N1[C@@H]1C(=O)N([C@@H](CCC(=O)N2CCN(C3CCCC3)CC2)C(=O)N[C@@H]2CCCc3ccccc32)[C@@H]1/C=C/c1cccc(Br)c1 | 39.9% | 27.6% | 30.2% | 45.2% | 23% | 14.3% | 30.8% | 35.6%
14 | CCCCN(CCCC)CCC(C)(O)c1cc2ccccc2c2ccccc12 (centres undefined) | 109% | 121% | 83.9% | 69.5% | 96.5% | 65.6% | 80.3% | 83.8%
15 | COc1cccc(NC(=O)c2sc3nc4c(cc3c2N)CN(Cc2ccccc2)CC4)c1 | 66.1% | 65.5% | 4.27% (active) | 54.4% | 49.5% | 58.1% | 77.3% | 48.2%
16 | O=C(CNC1C2CC3CC(C2)CC1C3)Sc1nnc2sc3ccccc3n12 (centres undefined) | 87.2% | 98% | 101% | 94.8% | 88.7% | 93.6% | 113% | 101%
17 | Cc1ccc2c(c1)C(=O)/C(=C/c1ccc(OCC(=O)c3ccccc3)cc1)O2 | 77.8% | 112% | 106% | 108% | 88.7% | 93.4% | 125% | 101%
18 | COc1ccc(/C=N\NC(=O)CN2CCN(c3cc4c(cc3F)c(=O)c(C(=O)N/N=C/c3ccc(OC)cc3)cn4C3CC3)CC2)cc1 | 82.5% | 88.5% | 90.3% | 101% | 73.2% | 88.8% | 102% | 89.8%
19 | O=C1C(Cl)=C(Cl)C(=O)c2c1nc1n2CCCC1 | 48.3% | 95.5% | 115% | 81.6% | 70% | 84.1% | 52.5% | 80.5%
20 | O=C(NCc1cccc(C(F)(F)F)c1)[C@H](CCC(=O)N1CCN(C2CCCCC2)CC1)N1C(=O)[C@@H](N2C(=O)OC[C@@H]2c2ccccc2)[C@H]1/C(Cl)=C/c1ccccc1 | 61.3% | 60.1% | 52.1% | 74.9% | 29.6% | 34.3% | 31.9% | 34.5%
21 | CCCCCCCCCC(=O)Oc1ccc(/C(=C(/C)c2ccccc2)c2ccc(OCCN3CCCC3)cc2)cc1 | 3.1% (active) | 24.5% | -59% (active) | -21.9% (active) | -14.1% (active) | 15.8% | -11.2% (active) | 15.2%
22 | CCCCOc1ccc(NC(=O)n2nc(NC(C)=O)c3cc(NC(C)=O)ccc32)cc1 | 83.2% | 81% | 92.3% | 121% | 91.9% | 88.8% | 101% | 111%
23 | Cc1ccc2c(c1)O/C(=C\c1cccc(OCC(=O)c3ccccc3)c1)C2=O | 87.6% | 104% | 96.5% | 102% | 74.8% | 84.4% | 130% | 85.3%
24 | CN(C)c1ccc(C2Nc3ccccc3-n3cccc32)cc1 (centres undefined) | 55.6% | 99.8% | 96.5% | 97.6% | 38.4% | 97.4% | 85.2% | 97.7%
25 | COc1ccc(C2c3ccc4ccccc4c3Oc3ncnc(N)c32)cc1 (centres undefined) | 60.1% | 88.3% | 8.46% (active) | 76.8% | 68.1% | 92.9% | 104% | 72.4%
26 | c1ccc2sc(SCCCn3ccnc3)nc2c1 | 75.5% | 96.8% | 97.6% | 97.4% | 88.1% | 92.5% | 94.1% | 97.8%
27 | O=[N+]([O-])c1c(F)cccc1Nc1cccc(F)c1 | 108% | 118% | 105% | 108% | 90.3% | 99.5% | 102% | 115%
28 | CCN(CC)Cc1cc(Nc2c3ccccc3nc3cc(Cl)ccc23)ccc1O | -68.2% (active) | -58% (active) | -92.7% (active) | -41% (active) | -60.7% (active) | -43% (active) | -100% (active) | -30% (active)
